MLL AF4-AF9 inh: inhibitors of human MLL-AF4/AF9 interaction | AlphaScreen, biotin-AF4 peptide binding to FLAG-AF9 | 350,000 compounds, 0.47% hits | AID 651704 | inhibition, % at 10 µM;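 active = every replicate reaching a set inhibition limit, whatever the replicate mean, cut at about 25% in these data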
DENV2 CPE rescue: inhibitors of DENV2 cytopathic effect; DENV2-infected cells, cytopathic effect rescue, plate reader; CPE inhibition, % at 9.99 µM; 350,000 compounds, 1.7% hits; AID 651640; in the data active = CPE inhibition above about 20%, passing the limit was not always enough; tested in BHK-21 cells
FGF22 binding: FGF22 (human) thermal shift binding; activity (Tm shift, normalised), % at 9.99 µM; AID 651658; 340,000 compounds, 1.5% hits; recombinant FGF22 thermal shift, SYPRO orange fluorescence; percent of sucrose octasulfate shift, DMSO zero;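 active = mean Tm shift, scaled 0 neutral to 100 positive control, at about 1.3% or above, every replicate too, limit read from the data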
Target sequence (Q9HCT0 whole entry, looked up): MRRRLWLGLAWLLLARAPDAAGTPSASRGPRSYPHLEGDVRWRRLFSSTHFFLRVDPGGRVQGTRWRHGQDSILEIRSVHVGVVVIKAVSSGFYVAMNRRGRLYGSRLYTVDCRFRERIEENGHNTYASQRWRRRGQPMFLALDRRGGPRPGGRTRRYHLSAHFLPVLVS
ERAP1 HTS inh: blocks human ERAP1 aminopeptidase activity; Q9NZ08; recombinant ERAP1, Leu-AMC fluorescence, 60 min; inhibition, % at 10.7 µM; 340,000 compounds, 0.15% hits;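 active = mean replicate inhibition of at least 30%, or all replicates individually reaching that 30% level; inactive = mean below 30% and not every replicate reaching it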
RAD52 anneal inh: blocks human RAD52 DNA annealing; 360,000 compounds, 0.46% hits; inhibition, % at 18.7 µM; P43351; recombinant RAD52 DNA annealing, FRET fluorescence;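 active = every replicate showing at least 50% inhibition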
Target sequence (P43351 whole entry, looked up): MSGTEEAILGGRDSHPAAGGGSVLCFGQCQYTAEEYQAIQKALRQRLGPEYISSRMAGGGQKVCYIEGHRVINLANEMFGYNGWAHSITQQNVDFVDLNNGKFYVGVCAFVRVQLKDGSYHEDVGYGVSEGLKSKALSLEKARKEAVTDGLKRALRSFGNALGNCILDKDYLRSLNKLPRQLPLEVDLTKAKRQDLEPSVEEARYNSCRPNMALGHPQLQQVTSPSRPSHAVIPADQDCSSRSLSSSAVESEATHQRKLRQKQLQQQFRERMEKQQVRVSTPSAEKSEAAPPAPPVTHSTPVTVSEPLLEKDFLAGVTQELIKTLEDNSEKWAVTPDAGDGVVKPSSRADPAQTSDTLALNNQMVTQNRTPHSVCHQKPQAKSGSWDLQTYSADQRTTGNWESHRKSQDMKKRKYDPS
Numbers stand for hits; . = inactive; / = no result shown; ! = a repeat was not active. Rows were chosen to be rich in hits. Some 4% of all compounds tested hit in one or more screens of this group.

SMILES	MLL AF4-AF9 inh	DENV2 CPE rescue	FGF22 binding	ERAP1 HTS inh	RAD52 anneal inh
COc1ccc2c3c([nH]c2c1)[C@H](CO)N(Cc1nccs1)CC31CN(Cc2nccs2)C1	.	.	.	.	.
[O-]/C(=C(\C(=S)NCc1ccccc1)[n+]1ccccc1)c1ccc(Cl)s1	.	.	43	.	.
N#Cc1ccc(-c2ccc(C3[C@@H]4CN(Cc5ccccc5F)C[C@H]3N4)cc2)cc1 (stereo not given in full)	.	.	/	.	83.7!
O=C1CN(C(=O)COC(=O)CNS(=O)(=O)c2ccccc2)c2ccccc2N1	.	.	43	.	.
C[C@H](NC(=O)C[C@H]1C=C[C@@H](NC(=O)Cc2ccccn2)[C@@H](CO)O1)c1ccccc1	.	.	.	.	.
C[C@H](CO)N1C[C@H](C)[C@@H](CN(C)Cc2ccc(C(=O)Nc3ccccc3N)cc2)Oc2c(NC(=O)Nc3ccc4c(c3)OCO4)cccc2C1=O	.	.	.	.	.
CN(C)c1ccc(CNS(=O)(=O)c2ccc3c(c2)C(C)(C)C(=O)N3C)cc1	.	48.5	.	.	.
C/C=C/c1ccccc1[C@H]1[C@H](C#N)N(C(=O)CN2CCOCC2)[C@H]1CO	.	.	/	.	.
C/C(N)=C(/C#N)C(=O)CSc1ccccc1F	.	.	.	.	.
O=C(c1cc(-c2ccc(Cl)cc2Cl)on1)N1CCCCCC1	.	.	.	.	.
COc1cc(N2C(=O)C=CC2=O)ccc1N1C(=O)C=CC1=O	.	.	.	48	.
Cc1ccc(S(=O)(=O)N(C)C[C@H]2OCCCC[C@H](C)Oc3ccc(NC(=O)NC4CCCCC4)cc3C(=O)N([C@H](C)CO)C[C@@H]2C)cc1	.	.	.	.	.
O=C(Nc1ccc(F)cc1)c1nc[nH]c1C(=O)O	.	.	.	.	.
C=CC[C@@H](CC(=O)N[C@@H](CO)Cc1ccccc1)C(=O)N[C@@H](COC(=O)[C@@H](CC=C)Cc1ccc(F)cc1)Cc1ccccc1	.	.	.	.	.
COc1cc(C(=O)N=c2sccn2C)c([N+](=O)[O-])cc1OC	.	.	.	45	.
COc1ccccc1NC(=O)N(C)C[C@H]1Oc2ncc(C#CC(C)C)cc2C(=O)N([C@@H](C)CO)C[C@@H]1C	.	.	.	.	.
O=C(Nc1ccc2c(c1)[C@H]1C[C@H](CC(=O)N3CCc4ccccc4C3)O[C@@H](CO)[C@H]1O2)NC1CCCC1	.	.	.	.	.
O=S(=O)(c1ccccc1)N1CCCCN2[C@H](CO)[C@H](c3ccc(-c4cncnc4)cc3)[C@@H]2C1	.	33.3	.	.	.
C/C=C/c1ccccc1[C@H]1[C@@H](C#N)N(C(=O)CN2CCOCC2)[C@@H]1CO	.	38.6	/	.	.
O=C(CNC(=O)c1ccccc1)OCC(=O)N1N=C(c2ccc(Cl)cc2)CC1c1ccco1 (stereo not given)	.	.	43	.	.
COc1ccccc1S(=O)(=O)N[C@@H]1C=C[C@@H](CC(=O)NCc2cccc(F)c2)O[C@@H]1CO	.	.	.	.	.
CCc1c(C)nc(SCC(=O)Nc2nc(-c3ccc(OC)cc3)cs2)[nH]c1=O	.	/	43	.	.
CC1(C(=O)NCc2ccccc2)CN(S(C)(=O)=O)CC(=O)N1CCc1ccccc1F (stereo not given)	.	74.3	.	.	.
C[C@@H]1CN([C@H](C)CO)C(=O)c2cc(NC(=O)CCC(F)(F)F)ccc2O[C@@H](C)CCCCO[C@@H]1CN(C)Cc1ccccc1	.	.	.	.	.
COc1ccc2c3c([nH]c2c1)[C@@H](CO)N(C(=O)Nc1ccc(F)cc1)CC31CN(C(=O)c2ccccc2F)C1	.	.	/	.	.
SMILES	MLL AF4-AF9 inh	DENV2 CPE rescue	FGF22 binding	ERAP1 HTS inh	RAD52 anneal inh
O=C(C[C@H]1C[C@H]2c3cc(NC(=O)NC4CCCC4)ccc3O[C@H]2[C@@H](CO)O1)NCc1ccccn1	.	.	.	.	.
CCC(C(=O)Nc1cc(Cl)ccc1OC)c1ccccc1 (stereo not given)	.	/	43.2	.	.
O=C(CCCN1C(=O)/C(=C\c2ccccc2)SC1=S)Nc1ccc(O)cc1C(=O)O	.	.	/	36	.
CCOC(=O)c1cc2c(n(-c3ccc(Cl)cc3)c1=O)CCCC2=O	.	.	44	.	.
COc1ccc(-c2cc(NC=O)c3ncc(-c4cccc(C(C)=O)c4)n3c2)cc1	.	.	.	.	.
CCC(=O)N1CC2(C1)[C@@H](c1ccccc1)[C@@H](CO)N2C(=O)c1ccncc1	.	.	.	.	.
Cc1ccc(C(NC(=O)NN2CCN(C)CC2)C(Cl)Cl)cc1F (stereo not given)	.	.	.	.	.
CCNC(=O)C[C@H]1CC[C@H]2[C@@H](COC[C@@H](O)CN2Cc2ccc(Cl)c(Cl)c2)O1	.	104.9	.	.	.
COc1ccc(NC(=S)N(CCCN2CCCC2)Cc2cccn2Cc2ccc(Cl)cc2)cc1Cl	33	.	.	.	.
Fc1ccccc1CNC(=S)NC1CCCCC1	.	.	.	.	.
CO[C@H](CN(C)Cc1cc(F)ccc1F)[C@@H](C)CN([C@@H](C)CO)S(=O)(=O)c1ccc(F)cc1	.	102.7	.	.	.
COc1ccccc1-c1cnc2c(c1)C(=O)N([C@H](C)CO)C[C@H](C)[C@@H](CN(C)C(=O)c1cccnc1)O2	.	.	.	.	.
C[C@H]1CCCCO[C@H](CN(C)Cc2ccncc2)[C@@H](C)CN([C@@H](C)CO)C(=O)c2cc(NC(=O)c3ccccc3)ccc2O1	.	.	.	.	.
CC(=O)c1ccc(NC(=O)CSc2nc3nc(C)cc(C)n3n2)cc1	.	.	.	.	.
CCOc1ccc(-c2nc(C#N)c(N3CCN(Cc4ccccc4)CC3)o2)cc1	52.9	.	.	.	.
COc1ccccc1/C=C1\SC(=S)N(CCC(=O)Nc2ccc(C(=O)O)c(O)c2)C1=O	26	.	/	.	.
NC(=O)CC(NC(=O)Cc1ccc(Br)cc1)c1ccc(NCc2ccc(F)cc2)c([N+](=O)[O-])c1 (stereo not given)	.	/	43.6	.	.
O=S(=O)(c1ccccc1)N1CCCCN2[C@@H](CO)[C@H](c3ccc(-c4cncnc4)cc3)[C@@H]2C1	.	.	.	.	.
O=C(C[C@H]1C[C@H]2c3cc(NC(=O)C4CCC4)ccc3O[C@H]2[C@@H](CO)O1)NCCN1CCCCC1	.	.	.	.	.
COc1ccc(C=Nc2ccc3[nH]ncc3c2)c(O)c1	.	.	43.1	.	.
O=C(C[C@H]1C[C@H]2c3cc(NC(=O)c4ccc5c(c4)OCO5)ccc3O[C@H]2[C@@H](CO)O1)NCC1CC1	.	.	.	.	.
